PubChem BioAssay
Inconclusive results are not listed. Calls of active or inactive are those of the source. Unless noted, no stated cut-off is given here; in the data, active means inhibition above about 30%; inactive means the rest.

Key:
[1] = reducers of endogenous Her2 protein level, primary screen, SKBR3 breast tumor cells, AlphaScreen, ATP viability (AID 461;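 active means Her2 level under about 52% in both replicate screens, with viability over 70% of control, limit read from the data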;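 on Her2 level: lower value means less Her2 protein in the cells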;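 on viability: percent of carrier control wells set as 100% viability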); details: 18-24 h, measured here: SKBR3 viability, ATP luminescence, at 10 µM
[2] = target: Receptor tyrosine-protein kinase erbB-2 (Homo sapiens) (UniProt P04626); assay: as above; details: 18-24 h, at 10 µM, stronger effect = lower value
Chain of Receptor tyrosine-protein kinase erbB-2 (Homo sapiens) (P04626 whole entry, looked up): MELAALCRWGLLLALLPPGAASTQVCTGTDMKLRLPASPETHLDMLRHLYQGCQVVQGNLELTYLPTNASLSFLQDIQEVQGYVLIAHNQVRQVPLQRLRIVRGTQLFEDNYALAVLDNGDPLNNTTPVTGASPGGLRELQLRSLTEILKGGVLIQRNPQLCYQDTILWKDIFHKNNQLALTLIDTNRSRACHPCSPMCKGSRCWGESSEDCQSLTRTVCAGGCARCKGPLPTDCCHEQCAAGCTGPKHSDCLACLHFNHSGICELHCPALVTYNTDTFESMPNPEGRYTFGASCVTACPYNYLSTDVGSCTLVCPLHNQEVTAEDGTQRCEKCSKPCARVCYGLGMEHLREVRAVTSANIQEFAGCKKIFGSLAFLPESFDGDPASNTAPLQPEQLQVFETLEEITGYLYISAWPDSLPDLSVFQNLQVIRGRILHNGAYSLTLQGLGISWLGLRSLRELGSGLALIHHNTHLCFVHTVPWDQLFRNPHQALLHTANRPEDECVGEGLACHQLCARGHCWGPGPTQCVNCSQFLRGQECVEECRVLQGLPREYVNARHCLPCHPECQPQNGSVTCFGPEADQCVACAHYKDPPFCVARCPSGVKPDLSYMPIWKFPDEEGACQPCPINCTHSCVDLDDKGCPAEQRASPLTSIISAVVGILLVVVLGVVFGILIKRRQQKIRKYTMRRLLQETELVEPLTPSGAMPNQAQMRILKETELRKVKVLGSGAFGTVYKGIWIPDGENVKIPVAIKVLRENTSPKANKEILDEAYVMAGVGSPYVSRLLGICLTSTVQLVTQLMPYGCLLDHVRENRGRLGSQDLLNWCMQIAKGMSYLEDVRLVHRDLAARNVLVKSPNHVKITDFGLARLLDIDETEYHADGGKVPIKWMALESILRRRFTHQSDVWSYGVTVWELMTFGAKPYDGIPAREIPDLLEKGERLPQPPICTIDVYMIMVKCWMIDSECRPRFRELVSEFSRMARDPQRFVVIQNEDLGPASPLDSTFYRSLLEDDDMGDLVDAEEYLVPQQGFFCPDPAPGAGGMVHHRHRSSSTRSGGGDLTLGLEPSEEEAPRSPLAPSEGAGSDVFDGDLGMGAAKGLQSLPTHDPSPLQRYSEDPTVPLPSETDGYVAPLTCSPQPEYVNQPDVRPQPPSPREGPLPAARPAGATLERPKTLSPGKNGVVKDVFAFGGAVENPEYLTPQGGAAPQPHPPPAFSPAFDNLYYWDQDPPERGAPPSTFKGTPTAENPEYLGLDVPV

[3] = SK-BR-3 cell growth inhibitors, pilot screen, 24 h, human (AID 572;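 active means viability at or below 10% of carrier control in both of two separate runs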;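 further: compound exposure lasted between 18 and 24 h rather than exactly 24 h; 100% = carrier-treated control wells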); details: SK-BR-3 viability, CellTiter-Glo luminescence, at 10 µM, stronger effect = lower value
[4] = HUVEC growth inhibition – cell-based, human, primary screen (AID 575;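 active means viability at or below 30% in both replicate assays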;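 further: 100% = median of untreated cell wells with 0.1% DMSO on each plate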); details: HUVEC proliferation, CellTiter-Glo luminescence, 72 h; at 10 µM; stronger effect = lower value
[5] = growth inhibitors of H69AR lung tumor, primary screen, human, duplicate replicates (AID 580;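 active means viability at or under a set limit in both replicates, limit being median viability minus 3 SD, cut at about 48% in these data, passing the limit was not always enough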;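 further: 100% = mean luminescence of untreated wells and 0% = no signal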); details: H69AR lung tumor cells viability, ATP luminescence, 72 h; at 10 µM; stronger effect = lower value
[6] = reversal of MRP1-mediated doxorubicin resistance, pilot screen, H69AR cells, doxorubicin co-treatment (AID 601;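 active means viability loss from added drug above about 55%, and viability with drug at most 40%, in both replicates, limit read from the data, passing the limit was not always enough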); details: CellTiter-Glo, 72 h, at 10 µM; for differential viability (reversal): stronger effect = higher value
[7] = 384-well plate pilot, post-Golgi transport modulator project, inhibition of yeast transport mutant growth (AID 636; in the data active means inhibition above about 31%); details: absorbance 615 nm, about 18 h, stronger effect = higher value
[8] = growth suppression of yeast trafficking mutant, preliminary HTS, modulators of trafficking downstream of Golgi apparatus project, 1536-format plate, OD 615 nm (AID 637); details: yeast transport mutant growth, absorbance 615 nm, 18 h; stronger effect = higher value
[9] = OD615 S. cerevisiae growth inhibition, permissive medium, pilot counter-assay, permissive growth control for S. cerevisiae lifespan shortening project (AID 705;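 active means growth inhibition above 25% in both replicates, a cutoff set 3 SD above the mean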); details: OD615, 24 h, at 10 µM, stronger effect = higher value
[10] = Restrictive medium S. cerevisiae growth inhibition, OD615, pilot screen of yeast lifespan reduction project, restrictive growth control (AID 706;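 active means growth inhibition above a set limit, 3 SD over mean compound inhibition, in both replicates, cut at about 43% in these data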;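 further: modified DeaD lifespan yeast strain shifted to restrictive glucose medium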); details: OD615, 48 h, at 10 µM, stronger effect = higher value
[11] = viability gain of MRP-1-high H69AR cells under doxorubicin, pilot screen, MRP-1 activator project, CellTiter-Glo, duplicate (AID 807;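 active means viability increase at or above a cutoff of the median across tested compounds plus 3 SD, cut at about 8.5% in these data, passing the limit was not always enough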;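 further: compound pretreatment 18-22 h then 72 h combined with doxorubicin; 0% = doxorubicin alone and 100% = vehicle without doxorubicin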); details: H69AR viability with doxorubicin, CellTiter-Glo luminescence; at 10 µM; stronger effect = higher value
[12] = growth suppression of beta-catenin knockout HCT116, pilot screen, human colon tumor cells (AID 823;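 active means cell viability at or below a set limit in both duplicate runs, the limit being the all-compound median minus 4 SD, cut at about 23% in these data, passing the limit was not always enough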;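 further: 0% = wells killed by 20 µM Hyamine and 100% = untreated DMSO cell wells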); details: CellTiter-Glo, 60 h, at 10 µM, stronger effect = lower value
[13] = growth suppression of PTEN-deleted HCT116, pilot screen, cell-based, HCT116 clonal line, CellTiter-Glo (AID 824;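 active means viability at or below 27.92% in each of two runs, the all-compound median minus 4 SD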;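 further: 0% = 20 µM Hyamine control and 100% = vehicle cell control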); details: 60 h, at 10 µM, stronger effect = lower value
[14] = inhibitors of the yeast RAM network, pilot screen, dse1pr::URA3 reporter, 5-FOA selection (AID 869;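 active means inhibition over a set limit, the all-compound mean plus 3 SD, in both replicate runs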;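 further: 0% = DMSO wells with no growth and 100% = 10 µM 1-NA-PP1 with full growth; RAM network block rescues cells from 5-FOA so hits raise OD615 growth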); details: S. cerevisiae dse1pr::URA3 5-FOA growth, OD615, 2 d; at 10 µM; stronger effect = higher value; strain carries analog-sensitive mutant Cbk1 kinase
[15] = RAM signaling pathway blockade in yeast – S. cerevisiae, Pdr1DBD-CYC8 efflux-inhibited sensitized strain, primary screen (AID 1298;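 active means RAM network inhibition above 8.4% in each of two replicates, 3 SD over the compound average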;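 further: 0% = DMSO untreated cells without growth and 100% = 10 µM 1-NA-PP1 full growth; higher means more yeast growth rescued from 5-FOA killing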); details: S. cerevisiae cbk1-as DSE1-URA3 strain, 5-FOA growth OD615, 2 d; at 50 µM; stronger effect = higher value
[16] = H69AR cells + 2 uM doxorubicin, measured here: viability with 2 uM doxorubicin, stronger effect = lower value
[17] = H69AR cells, compound alone cytotoxicity

Compound	viability [1] [%]	Her2 level [2]	viability [3]	viability [4]	viability [5]	differential viability (reversal) ([6]; H69AR cells + 2 uM doxorubicin)	viability [6, 16] [%]	viability [6, 17] [%]	inhibition [7]	inhibition [8]	growth inhibition [9]	growth inhibition [10]	viability increase [11]	viability [12]	viability [13]	inhibition [14]	RAM network inhibition [15]
CCSc1nc2c(c(=O)[nH]1)C(c1cccnc1)C(C(=O)OC(C)C)=C(C)N2 (stereo not drawn)	95.5	83.5% (inactive)	95.5% (inactive)	90.9% (inactive)	97.4% (inactive)	15.6% (inactive)	81.8	97.4	-4.19% (inactive)	-0.33% (inactive)	-18.5% (inactive)	-8.67% (inactive)	-3.07% (inactive)	92.3% (inactive)	92.5% (inactive)	0.98% (inactive)	0.72% (inactive)
CCCCC(=O)NCCc1cc2c(C)ccc(C)c2[nH]c1=O	101	95% (inactive)	101% (inactive)	119% (inactive)	85.1% (inactive)	1.76% (inactive)	83.4	85.1	-5.07% (inactive)	1.67% (inactive)	-2.27% (inactive)	-13.3% (inactive)	0.28% (inactive)	109% (inactive)	106% (inactive)	1.61% (inactive)	0.32% (inactive)
CCc1nc2sc(C)c(C)c2c(=O)n1CCO	106	85% (inactive)	106% (inactive)	104% (inactive)	94.7% (inactive)	4.12% (inactive)	90.6	94.7	-6.23% (inactive)	-3.67% (inactive)	-1.03% (inactive)	0.805% (inactive)	-1.82% (inactive)	104% (inactive)	102% (inactive)	0.35% (inactive)	2.87% (inactive)
Cn1c(=O)c2c(nc(SCCOc3ccc4ccc(=O)oc4c3)n2C)n(C)c1=O	98.5	91.5% (inactive)	98.5% (inactive)	102% (inactive)	104% (inactive)	14.3% (inactive)	89.6	104	-2.93% (inactive)	-1.97% (inactive)	-4.61% (inactive)	1.18% (inactive)	1.22% (inactive)	99% (inactive)	103% (inactive)	0.27% (inactive)	2.41% (inactive)
Cc1ccnc(NC(=O)C2CCCN(S(=O)(=O)c3cnc[nH]3)C2)c1 (stereo not drawn)	95.5	104% (inactive)	95.5% (inactive)	94.7% (inactive)	105% (inactive)	8% (inactive)	97.4	105	0.8% (inactive)	-2.79% (inactive)	1.41% (inactive)	-5.85% (inactive)	-1.81% (inactive)	97.3% (inactive)	96.1% (inactive)	0.925% (inactive)	3.67% (inactive)
CCOC(=O)Cn1c(CCC(=O)O)ccc1-c1ccc(F)cc1	99	101% (inactive)	99% (inactive)	106% (inactive)	84.3% (inactive)	-8.34% (inactive)	92.6	84.3	-5.6% (inactive)	3.33% (inactive)	-9.79% (inactive)	-2.42% (inactive)	-2.3% (inactive)	102% (inactive)	101% (inactive)	0.72% (inactive)	2.74% (inactive)
CC(C)(C)SCCNC(=O)CSc1ccccc1	102	80% (inactive)	102% (inactive)	93.3% (inactive)	101% (inactive)	9.85% (inactive)	91	101	-6.22% (inactive)	1.9% (inactive)	-0.57% (inactive)	9.05% (inactive)	-0.61% (inactive)	107% (inactive)	98.3% (inactive)	0.055% (inactive)	4.54% (inactive)
COC(=O)c1cn(C(=O)c2ccc(Br)o2)c2ccccc12	89	102% (inactive)	89% (inactive)	95.9% (inactive)	88.3% (inactive)	-1.34% (inactive)	89.6	88.3	1.03% (inactive)	-1.33% (inactive)	4.04% (inactive)	0.5% (inactive)	0.03% (inactive)	98.2% (inactive)	102% (inactive)	2.23% (inactive)	4.65% (inactive)
CCOC(=O)c1sc(NC(=O)c2noc3c2CCCC3)c(C(=O)OCC)c1C	69.5	83% (inactive)	69.5% (inactive)	85% (inactive)	67.8% (inactive)	-13.2% (inactive)	81	67.8	1.41% (inactive)	-4.17% (inactive)	-0.315% (inactive)	-5.25% (inactive)	-3.88% (inactive)	55.2% (inactive)	55.8% (inactive)	0.47% (inactive)	2.96% (inactive)
COC(=O)CSC1=NS(=O)(=O)c2ccccc21	143	92% (inactive)	143% (inactive)	60% (inactive)	62.6% (inactive)	-26.7% (inactive)	89.3	62.6	-7.43% (inactive)	-2.3% (inactive)	94.3% (active)	98.3% (active)	-0.32% (inactive)	99.4% (inactive)	96.4% (inactive)	-0.34% (inactive)	-1.77% (inactive)
CC(C)c1nnc(NC(=O)c2ccc(N3C(=O)CCC3=O)cc2)s1	91.5	89.5% (inactive)	91.5% (inactive)	100% (inactive)	92.5% (inactive)	-1.78% (inactive)	94.3	92.5	-3.33% (inactive)	-0.67% (inactive)	-2.77% (inactive)	-18.5% (inactive)	-4.79% (inactive)	101% (inactive)	95.3% (inactive)	1.46% (inactive)	3.77% (inactive)
Cc1nnc2n(-c3ccc(Cl)cc3)c(=O)c3c4c(sc3n12)CN(C)CC4	84	98% (inactive)	84% (inactive)	103% (inactive)	91.6% (inactive)	-11.4% (inactive)	103	91.6	-4.94% (inactive)	-4.1% (inactive)	-4.76% (inactive)	-10.1% (inactive)	-1.73% (inactive)	112% (inactive)	93.1% (inactive)	0.945% (inactive)	2.13% (inactive)
Cc1ccc(-n2c3c(cc(C(=O)NC4CCSC4=O)c2=O)C(=O)CC(C)(C)C3)cc1 (stereo not drawn)	101	99.5% (inactive)	101% (inactive)	85.4% (inactive)	85.3% (inactive)	14.6% (inactive)	70.7	85.3	-1.69% (inactive)	-0.67% (inactive)	-1.71% (inactive)	-9.19% (inactive)	-2.78% (inactive)	99.1% (inactive)	101% (inactive)	2.32% (inactive)	4.09% (inactive)
CCOCCCNC(=O)CN1CCN(Cc2ccccc2C)C1=O	83.5	96% (inactive)	83.5% (inactive)	97.8% (inactive)	97% (inactive)	7.06% (inactive)	89.9	97	-6.8% (inactive)	-7.7% (inactive)	-4.88% (inactive)	6.12% (inactive)	0.02% (inactive)	94.7% (inactive)	86.8% (inactive)	1.54% (inactive)	1.29% (inactive)
Cc1ccc(NC(=O)CN(c2ccc3c(c2)OCO3)S(=O)(=O)c2c(C)n[nH]c2C)cc1	92	83% (inactive)	92% (inactive)	85.1% (inactive)	93.1% (inactive)	1.52% (inactive)	91.5	93.1	-5.73% (inactive)	2.33% (inactive)	-13.4% (inactive)	-19.2% (inactive)	2.09% (inactive)	95.7% (inactive)	96.9% (inactive)	3.25% (inactive)	5.15% (inactive)
O=C(CC1Oc2ccc(Cl)cc2NC1=O)NC1CCCCCC1 (stereo not drawn)	92.5	87.5% (inactive)	92.5% (inactive)	78.1% (inactive)	88% (inactive)	-3.67% (inactive)	91.6	88	-1.47% (inactive)	2.13% (inactive)	-4.77% (inactive)	-8.75% (inactive)	-1.05% (inactive)	102% (inactive)	102% (inactive)	3.56% (inactive)	4.95% (inactive)
COC(=O)Cn1c(CN2CCOCC2)nc2c1c(=O)n(C)c(=O)n2C	81.5	86.5% (inactive)	81.5% (inactive)	89.2% (inactive)	99.8% (inactive)	5.79% (inactive)	94	99.8	-4% (inactive)	-2% (inactive)	-0.42% (inactive)	1.05% (inactive)	-0.73% (inactive)	104% (inactive)	96.7% (inactive)	1.2% (inactive)	-1.44% (inactive)
Cc1ccc(C)n1-n1c(C)nc2sc(-c3ccccc3)cc2c1=O	89	106% (inactive)	89% (inactive)	80.3% (inactive)	81.9% (inactive)	-8.97% (inactive)	90.8	81.9	-0.38% (inactive)	2.67% (inactive)	-3.25% (inactive)	-27.4% (inactive)	1.12% (inactive)	54.6% (inactive)	61% (inactive)	0.52% (inactive)	9.68% (inactive)
Cn1c(C(=O)NCCN2CCN(c3ccccc3F)CC2)cc2c(=O)n(C)c3ccccc3c21	89	73.5% (inactive)	89% (inactive)	70.3% (inactive)	69.7% (inactive)	-2.84% (inactive)	72.5	69.7	-1.03% (inactive)	2% (inactive)	-0.67% (inactive)	-2.32% (inactive)	-2.38% (inactive)	74.4% (inactive)	73.2% (inactive)	0.115% (inactive)	0.11% (inactive)
